Most compounds without a hit are left out; they make up all but 1.7% or so of the library.
Vc quorum ag = inducers of Vibrio cholerae quorum light production without autoinducers, primary screen, BH1578 luxS cqsA deficient, single point; activation, % at 18.7 µM; V. cholerae BH1578 lux reporter, luminescence, 6 h; 0.16% of 350,000 active; in the data active = activation mostly above about 9.7%, no sharp cut-off
PfHsp40 yeast = rescue of yeast from PfHsp40 toxicity, primary screen, S. cerevisiae, ATP luminescence; S. cerevisiae expressing PfHsp40, growth rescue; growth rescue, % at 12.5 µM; 0.68% of 340,000 active; AID 504582, 2011; in the data active = growth rescue above about 28%, passing the limit was not always enough;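 also: yeast W303a lacking pdr1 and pdr3 grown in galactose medium; growth measured after three days at 30 °C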
Mtb hypoxia inh = PubChem AID 1159583; M. tuberculosis hypoxia-regulated fluorescent reporter, fluorescence; fluorescence inhibition, % (no concentration beside the values); 0.1% of 300,000 active; in the data active = fluorescence inhibition mostly above about 23%, no sharp cut-off; inactive = mostly below about 17%
CCHF vOTU inh = CCHFV vOTU protease inhibitors, primary screen, biochemical, Pep-AMC substrate, fluorescence. Crimean-Congo hemorrhagic fever virus L polyprotein viral ovarian tumor (vOTU) protease …. inhibition, % at 11.5 µM. 0.55% of 370,000 active; in the data active = inhibition above about 30%; also: 0% = vehicle wells with enzyme and 100% = no enzyme wells
RN4220 kill = growth inhibition of S. aureus RN4220, primary screen, OD600. 16 h. inhibition, % (no concentration beside the values). 0.33% of 330,000 active. AID 1259311, 2017; in the data active = inhibition above about 85%;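 also: plate controls were untreated cells for no effect and reference antibiotic for full effect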
ugtP null kill = growth inhibition of ugtP-null S. aureus, primary screen, RN4220 ugtP deletion, OD600; 16 h; growth inhibition, % (no concentration beside the values); 0.54% of 330,000 active; in the data active = growth inhibition above about 68%;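 also: plate controls were untreated wells for no effect and antibiotic for full effect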
* hit, by the source's call; i = inactive; ? = inconclusive; . = no result given.

SMILES	Vc quorum ag	PfHsp40 yeast	Mtb hypoxia inh	CCHF vOTU inh	RN4220 kill	ugtP null kill
O=S(=O)(Nc1cccnc1Cl)c1ccc(-c2ccccc2)cc1	i	9.5	0.9	2.3	89.2*	81.4
O=C1c2ccccc2C(=O)c2c1oc(C(F)(F)F)c2C(=O)c1ccccc1	i	?	.	25.4	94.4*	79.4*
CC(C)C[C@@H](COCc1ccc(Cl)cc1)N1CCN(C(=O)c2ccc(C(F)(F)F)cc2)CCC1=O	.	.	.	19.5	.	.
C=CCCC(Cc1ccc(F)cc1)C(=O)OCC1CCCN1C(=O)C(CC=C)CC(=O)NC(CO)Cc1ccccc1 (stereo not given)	.	.	6.3	.	-0.7	7.5
CC(Oc1ccc(Cl)cc1)C(=O)NCCN1C(=O)SC(=Cc2cccnc2)C1=O (stereo not given)	.	.	2.8	.	9.0	-8.1
CS(=O)(=O)c1ccccc1-c1nnc(NC(=O)c2ccc(S(=O)(=O)N3CCCC3)cc2)o1	i	0.1	7.3	-2.2	9.3	-2.1
COc1ccccc1NC(=O)COC(=O)C1CCCC1	i	-1.4	-2.8	-10.7	3.5	-1.0
Cc1cnnn1-c1ccc(C(=O)CCl)cc1	-0.4	0.3	-83.4	-1.3	97.6*	97.8*
CS(=O)(=O)c1ccc(C(O)C(CF)NC(=O)C(Cl)Cl)cc1 (stereo not given)	.	.	.	.	99.1*	99.9*
FC(F)(F)c1ccc2c(c1)N(CCCN1CCN(CCCl)CC1)c1ccccc1S2	-0.4	-2.2	.	12.3	100.4*	100.7*
C=CCOc1ccc(C=NNC(=O)CN2CCCCC2)cc1OC	.	.	9.2	.	-2.6	10.5
CCC(=O)N1CCN(c2ccc(NC(=O)c3ccco3)cc2Cl)CC1	-2.3	-0.4	4.9	10.6	-3.6	8.8
N=c1oc2ccccc2cc1-c1nc(-c2ccc(Cl)cc2)cs1	-0.4	86.0*	0.6	-0.8	0.8	6.3
COc1ccccc1-n1c(/C=C/c2ccc(O)cc2)nc2ccccc2c1=O	i	3.3	-7.7	-9.3	-1.6	13.7
CCOC1OC(C(=O)N2CCN(C)CC2)=CC(c2ccc3c(c2)OCO3)C1CCCO (stereo not given)	.	.	10.5	.	4.3	-6.5
CNCc1ccccc1Sc1cccc(O)c1	i	0.2	5.4	14.6	5.0	-5.9
COc1ccc(C=NNC(=O)c2nc(-c3ccccc3)cc(-c3ccccc3)n2)cc1OC	.	.	9.9	.	4.0	-6.4
O=C(Nc1nnc(-c2cccs2)o1)c1cccc(Oc2ccccc2)c1	-0.3	500.1*	4.9	13.7	98.8*	99.6*
Cc1cccc(C=NNC(=O)c2ccc(NC(=O)c3ccc(Cl)cc3)cc2)n1	.	.	1.8	.	7.8	7.3
C(C#CCCCCCCCCC[n+]1ccccc1)#CCCCCCCCCC[n+]1ccccc1	-0.1	?	.	9.6	100.2*	100.6*
CC1C=C(C(=O)O)OC(OCc2ccc(CO)cc2)C1 (stereo not given)	.	.	2.4	.	6.4	-2.5
Cc1ccc(C=NNC(=O)CSc2nc3ccccc3o2)cc1	.	.	4.7	.	2.6	4.6
Cc1cc(C)nc(NN=Cc2c(C)oc3ccccc23)n1	.	.	8.8	.	1.7	6.5
CCc1noc(C)c1C(=O)Nc1ccc(S(=O)(=O)N2CCCCC2)cc1	i	-0.6	5.5	5.2	3.8	1.9
C#CCOCCOCCOCCNc1nc(N2CCN(C(=O)CCCCCCCCCCNC(=O)[C@H](CO)n3cc(CCCSC)nn3)CC2)nc(N2CCN(C(=O)CCCCCCCCCCNC(=O)[C@H](CCCN=C(N)N)n3cc(C[C@@H](C)CC)nn3)CC2)n1	i	30.0*	.	.	.	.
SMILES	Vc quorum ag	PfHsp40 yeast	Mtb hypoxia inh	CCHF vOTU inh	RN4220 kill	ugtP null kill
O=C1C=C(c2cc(F)ccc2F)CC(c2ccc(F)cc2)C1 (stereo not given)	.	.	1.7	.	1.4	4.3
CNC(=S)Nc1ccc(C23CC4CC(CC(C4)C2)C3)cc1	i	178.8*	16.6	5.7	-5.9	6.2
Cc1ccc(S(=O)(=O)Cc2ccc(C(=O)N3CCN(c4cccc(C)c4C)CC3)o2)cc1	i	40.5*	1.3	15.1	18.2	-3.3
Cc1cc(C)c(S(=O)(=O)N2CCN(c3ccccn3)CC2)c(C)c1	i	52.6*	11.8	19.9	4.3	7.5
COc1ccc(S(=O)(=O)NC2CC3CCC2C3)cc1Br (stereo not given)	-0.4	80.9*	8.9	4.7	2.7	-0.5
COc1cccc(C=NNC(=S)NCCc2ccccc2)c1OC	.	.	3.7	.	5.6	6.1
CCOC(=O)c1sc(=S)n(-c2cc(F)ccc2F)c1N	i	0.9	1.7	11.6	0.4	-11.7
CC1(C)SC2C(NC(=O)C(N)c3ccc(O)cc3)C(=O)N2C1C(=O)O (stereo not given)	.	.	4.2	.	24.4	61.4
O=C(NC1CCCCC1)C(c1ccco1)N(C(=O)C(F)(F)F)C1CC1 (stereo not given)	-0.3	1.3	-4.8	-4.7	1.5	-3.3
O=[N+]([O-])c1cccc(C=NNc2ccc3ccccc3n2)c1O	0.9	240.9*	.	3.3	.	.
Oc1cccc(-c2nc3ccc4ccccc4c3c3c2CCC3)c1	i	1.8	7.5	11.0	61.0	99.7*
Cc1cc(C)cc(Oc2ccccc2C=NO)c1	.	.	.	.	-2.8	87.4*
CC(C)Cn1[nH]c2c3c(ccc2c1=O)C(=O)c1ccccc1C3=O	-16.7	0.6	-3.4	.	89.0*	85.5*
NC(=O)C1=C(c2ccccc2)c2ccccc2C1=O	42.8*	-0.8	15.5	6.1	80.7	64.2
CC(C)C1NC(=O)c2cc([N+](=O)[O-])cc(I)c2NCCCC(C(N)=O)NC(=O)C(CO)NC1=O (stereo not given)	.	.	-7.6	.	0.0	-7.6
Cc1nc(Nc2ccc(Cl)cc2Cl)sc1C(=O)Nc1ccccc1	-0.3	22.5	-20.3	0.4	7.9	-27.7
CCn1cc(C(=O)O)c(=O)c2cc(F)c(N3CCN(C(=S)NC(=O)c4ccccc4)CC3)cc21	-0.6	-0.6	12.0	-12.1	98.8*	98.7*
C#CCOCCOCCOCCNc1nc(N2CCN(C(=O)[C@H](Cc3cc4ccccc4[nH]3)n3cc([C@@H](N)C(C)CC)nn3)CC2)nc(N2CCN(C(=O)[C@H](CCCCN)n3cc([C@@H](N)CO)nn3)CC2)n1 (stereo not given in full)	.	.	12.7	.	-12.1	-2.3
O=C(Nc1nnc(-c2ccccc2Cl)o1)c1ccc(S(=O)(=O)N2CCCCCC2)cc1	.	.	-4.6	.	99.7*	96.2*
Cc1cc(O)c(C(C)C)cc1N=Cc1ccccc1[N+](=O)[O-]	-0.8	-0.2	20.1	-4.9	1.9	-8.7
COC(=O)c1ccc(C2c3c(oc4ccc(F)cc4c3=O)C(=O)N2CCO)cc1 (stereo not given)	-0.3	-1.3	.	-7.4	0.0	-6.7
COc1cccc(C=NNC(=O)C[n+]2ccccc2)c1OC	.	.	1.9	.	-2.0	9.2
COc1ccc2nc(C)cc(NN=Cc3ccc(F)cc3)c2c1	.	.	77.5*	.	7.7	-15.4
C/C(=N\Nc1nc2ccccc2s1)c1ccc(Br)s1	i	144.7*	.	-2.6	.	.
CCOC(=O)c1sc(=S)n(-c2cc(OC)ccc2OC)c1N	-2.2	200.5*	.	8.1	2.8	17.2
COc1cc(NC(=O)c2ccc([N+](=O)[O-])o2)ccc1NC(=O)c1cccs1	-0.5	2.7	-0.4	6.2	99.9*	100.0*
c1ccc(CCNc2ccnc3cc4ccccc4cc23)cc1	-0.5	188.9*	.	-139.6	58.0	8.5
